Measured values: PubChem BioAssay AID687028 (Broad Institute, 2013)
Among all 1,400 compounds or so, about 55 (4%) were called active. The list is a sample of the results. Entries with a potency or affinity are not part of this list. A number with no mark means an inactive call. No rule for the calls is given here.

Experiment: A549 cell toxicity, dose response, cytotoxicity control, plate reader, cherry-pick samples (AID 687028);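 also: cells incubated with compound for three days before reading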
Conditions: series mostly up to 19.5 µM; activity change, negative = toxicity: at the top concentration

Compound | activity change, negative = toxicity
COc1ccc2c3c([nH]c2c1)[C@@H](CO)N(Cc1ccc(F)cc1)CC31CN(C(=O)NC(C)C)C1 | -0.014% [at 21 µM]
Cn1cc(CC(=O)Nc2ccc(Nc3cccnc3)cc2)c2ccccc21 | -6.76%
O=S(=O)(c1ccc(F)cc1)N1CC[C@@H]2[C@H]1c1cc(-c3ccc(F)cc3)ccc1N[C@@H]2CO | -6.49%
CCC(=O)N1CC[C@@H]2[C@H](CO)Nc3ccc(-c4cccc(C#N)c4)cc3[C@@H]21 | 2.79%
O=C(OCc1ccccc1)N1CCCC2CC1c1ccccc12 (centres undefined) | 6.02%
CCCCN(C(=O)c1ccc2c(c1)NC(=O)CS2)c1ccccc1 | 4.51%
C[C@H](NC(=O)[C@@H]1CCCN1C(=O)OC(C)(C)C)c1ccccc1 | 0.406%
CC1CCC(CN2CCN=C2Nc2ccccc2)CC1 (centres undefined) | 5.22%
COc1cc(-c2cnc3c(NC(C)=O)cc(-c4ccccc4CN(C)C)cn23)cc(OC)c1OC | 9.33%
COc1ccc(-c2oc3ccc(-c4cc(OC)c(OC)c(OC)c4)cc3c2-c2ccc(OC)nc2)cc1 | -4.28%
O=C(C1CCCN(S(=O)(=O)c2cccnc2)C1)N1CCN(c2ccccn2)CC1 (centres undefined) | -1.36%
CCC(C)CN1C(=O)CSCC1(C)C(=O)Nc1ccc2c(c1)OCCO2 (centres undefined) | -3.44%
C[C@H](CO)N1C[C@H](C)[C@@H](CN(C)C(=O)CCCN(C)C)OCCCC[C@H](C)Oc2ccc(NC(=O)CCCN(C)C)cc2C1=O | 5.67%
COc1cccc(-c2ccc(C3[C@@H]4CN(S(=O)(=O)c5cn(C)cn5)C[C@H]3N4)cc2)c1 (some centres undefined) | 1.42% [at 21 µM]
CS(=O)(=O)N1[C@@H]2CNC[C@H]1C2c1ccc(-c2ccccc2)cc1 (some centres undefined) | 4.12%
O=C(NC1CCCCC1)[C@@H]1[C@@H](CO)[C@@H]2Cn3c(cccc3=O)[C@H]1N2Cc1cccnc1 | 2.63%
CN(Cc1nccs1)C(=O)c1ccc(OC2CCN(Cc3ccccn3)CC2)cc1 | -2.25%
COc1ccc(NC(=O)N[C@@H]2CC[C@@H](CCNS(=O)(=O)c3cccc(Cl)c3)O[C@@H]2CO)cc1 | 5.25%
COc1ccc(NC(=O)N[C@H]2CC[C@@H](CCn3cc(C4(O)CCCC4)nn3)O[C@@H]2CO)cc1 | 4.25%
O=C(NCCc1ccccc1)c1ccccc1NC(=O)C1CCCCC1C(=O)O (centres undefined) | 2.25%
Cc1ccc(OCC(=O)NC2CCSc3ccccc32)cc1 (centres undefined) | 5.23%
CC1CC2=C(C(=O)O1)C(c1ccc(Cl)cc1)Nc1ccccc1N2 (centres undefined) | 2.94%
COc1ccc(C#Cc2ccc([C@H]3[C@@H](CO)N4CCCCN(S(=O)(=O)c5ccccc5)C[C@@H]34)cc2)cc1 | 0.141%
C[C@H](CO)N1C[C@H](C)[C@@H](CN(C)Cc2ccc(Oc3ccccc3)cc2)Oc2ccc(NC(=O)Cn3cnnn3)cc2CC1=O | -2.24%
